According to PubChem BioAssay (NCI):
This is part of a sample that, as a whole, favours compounds with a hit. Of some 79,000 tested, about 15% had one in any assay. Active and inactive are the calls of the source. Rule as the data show it: active = growth inhibition above about 70%; inactive = the rest.

Experiment: NCI Yeast Anticancer Drug Screen. Data for the bub3 strain (AID 167)
Conditions: S. cerevisiae bub3 mutant strain, at 33.0 µM, active compounds read high
Outline: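 Readout: yeast growth inhibition, expressed relative to vehicle-only wells. The test organism is a mutant strain from a panel with lesions in DNA repair or checkpoint genes.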

SMILES | growth inhibition
C[N+](C)([O-])CCCNc1c2ccccc2nc2cccc([N+](=O)[O-])c12 | 79% (active)
O=C(c1cc(=O)c2ccc(O)cc2o1)c1ccc(Cl)cc1Cl | 95% (active)
CCCNC(=O)OCc1c(COC(=O)NCCC)c(-c2ccc(Cl)c(Cl)c2)n2c1CCC2 | 6% (inactive)
O=C(Cc1ccccc1)NN1C(=O)C(Cl)C1c1cc(Br)cc(Br)c1O (centres undefined) | 96% (active)
CCOC(=O)C(Cc1c2ccccc2cc2ccccc12)(NC(C)=O)C(=O)OCC | 0% (inactive)
O=[N+]([O-])/C=C/c1cc2ccc3ccccc3c2[nH]1 | 86% (active)
Fc1ccc(Nc2ccc3ccccc3c2)cc1 | -9% (inactive)
O=S1(=O)CCC2=CC(C(F)(F)F)=CC(C(F)(F)F)=CN21 | 92% (active)
O=C(Cc1ccccc1)NNc1nc(NNC(=O)c2ccncc2)nc(Nc2ccc([N+](=O)[O-])cc2)n1 | 17% (inactive)
CCCCS/C(=C(/C#N)C(N)=O)c1cc2c([nH]1)CCCC2 | -6% (inactive)
O=C(O)c1ccccc1C(=O)OC1CCc2ccccc2C1 (centres undefined) | 17% (inactive)
CCOC(=O)/C(=C\c1cccc(C)c1)C(C)=O | 97% (active)
NC(=S)N/N=C1\c2ccccc2CCC1CCC1(O)CCc2ccccc2C1=O (centres undefined) | 84% (active)
Cc1cccc2c(Cl)c3cccc(C)c3nc12 | 1% (inactive)
CC(C)OC(=O)NNc1c(Cl)cc(Cl)cc1Cl | 76% (active)
Nc1ccc2c(c1)C(=O)c1c(F)cccc1-2 | 12% (inactive)
N#CSCC1COc2ccccc2O1 (centres undefined) | 87% (active)
Cc1ccc(S(=O)(=O)NC(=O)C2C(=O)CC3(CCCCC3)CC2=O)cc1 | 72% (active)
CC1=NN(C(=O)c2ccccc2O)C(=O)/C1=C/c1ccco1 | 95% (active)
